# UGM FP inh: M. tuberculosis UGM enzyme inhibitors, primary screen, biochemical, fluorescence polarization, single point. purified UGM, fluorescence polarization probe displacement. inhibition, % at 10 µM. actives 0.06% (n = 320,000). AID 504406, 2011; in the data active = inhibition above about 10%, passing the limit was not always enough
# MazF activator: activators of E. coli MazEF toxin-antitoxin RNase, primary screen, biochemical, fluorescence, uHTS. Endoribonuclease toxin MazF (Escherichia coli (strain K12)), P0AE70. FAM/BHQ RNA-DNA oligo cleavage fluorescence, 5 h. activation, % at 20 µM. actives 0.32% (n = 350,000). AID 504720, 2011; in the data active = activation above about 50%
# Mtb betalactam: beta-lactam sensitization of Mtb H37Rv, H37Rv; M. tuberculosis H37Rv growth with meropenem, percent inhibition; inhibition, % at 25 µM; actives 0.27% (n = 330,000); call rule not given here;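 also: growth measured after seven days incubation then overnight dye step; 0% = bacteria only wells and 100% = bacteria with antibiotic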
# TcdB inh: TcdB glycohydrolase inhibitors, primary screen, biochemical, single point, plate reader; Toxin B (Clostridioides difficile), P18177; TcdB glycohydrolase enzymatic assay; inhibition, % at 9.99 µM; actives 0.24% (n = 350,000); in the data active = inhibition above about 10%
# Rv3671c protease: Rv3671c serine protease inhibitors, primary screen, biochemical, fluorescence polarization, M. tuberculosis H37Rv; actives 0.048% (n = 320,000); inhibition, % at 5.96 µM; in the data active = inhibition above about 38%;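 also: extracellular domain of Rv3671c used as enzyme; 0% = enzyme with DMSO and 100% = no enzyme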
# RecA intein inh: Mtb RecA intein splicing inhibitors, primary screen, biochemical, fluorescence, HTS; cell-free RecA intein splicing; actives 0.75% (n = 290,000); AID 2221, 2009; inhibition, % (test concentration not listed); Protein RecA (Mycobacterium tuberculosis (strain ATCC 25618 / H37Rv)), P9WHJ3; in the data active = inhibition above about 30%;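 also: 0% = vehicle wells and 100% = reference inhibitor control wells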
# Target sequence (P9WHJ3 whole entry, looked up): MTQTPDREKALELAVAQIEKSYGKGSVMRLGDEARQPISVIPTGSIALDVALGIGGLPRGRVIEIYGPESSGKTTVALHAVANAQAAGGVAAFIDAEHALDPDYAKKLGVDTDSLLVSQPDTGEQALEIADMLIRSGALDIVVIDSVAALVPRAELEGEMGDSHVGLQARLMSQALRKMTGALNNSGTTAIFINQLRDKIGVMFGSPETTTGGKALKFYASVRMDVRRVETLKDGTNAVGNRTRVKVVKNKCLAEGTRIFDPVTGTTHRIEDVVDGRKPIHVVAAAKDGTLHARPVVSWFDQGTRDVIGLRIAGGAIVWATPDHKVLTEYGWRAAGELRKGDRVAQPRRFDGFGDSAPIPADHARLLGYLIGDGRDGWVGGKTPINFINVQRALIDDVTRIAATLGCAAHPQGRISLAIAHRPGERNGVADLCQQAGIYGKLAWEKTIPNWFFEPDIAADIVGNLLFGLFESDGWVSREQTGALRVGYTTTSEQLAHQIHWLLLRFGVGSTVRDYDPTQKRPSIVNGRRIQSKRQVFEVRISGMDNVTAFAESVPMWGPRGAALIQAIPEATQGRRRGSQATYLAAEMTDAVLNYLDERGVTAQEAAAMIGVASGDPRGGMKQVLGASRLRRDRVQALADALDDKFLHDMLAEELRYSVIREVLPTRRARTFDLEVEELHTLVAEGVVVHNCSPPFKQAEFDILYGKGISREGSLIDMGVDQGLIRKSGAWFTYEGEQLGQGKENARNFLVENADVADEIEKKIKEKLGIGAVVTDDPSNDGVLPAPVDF
# Numbers without * were called inactive; x = no result shown. A selection: hits, their analogues and other compounds. The true share with any hit is near 0.97%.
SMILES,UGM FP inh,MazF activator,Mtb betalactam,TcdB inh,Rv3671c protease,RecA intein inh
C[C@@H]1CN([C@@H](C)CO)C(=O)c2cc(NS(C)(=O)=O)ccc2O[C@@H](C)CCCCO[C@H]1CN(C)CC1CC1,x,x,x,-0.1,x,x
C[C@H]1CN([C@@H](C)CO)C(=O)c2cc(NC(=O)Cc3cn(C)c4ccccc34)ccc2O[C@@H]1CN(C)Cc1ccc(Oc2ccccc2)cc1,x,x,x,-4.1,x,x
NC(=O)c1ccc(-n2nnnc2SCC(=O)Nc2ccccc2F)cc1,0.0,98.0*,4.9,0.7,3.1,1.0
OC(c1ccccc1)(c1nc(-c2ccc3c(c2)OCO3)cs1)C(F)(F)F (configuration not stated),x,x,x,-1.4,x,x
COCC(=O)N1CC[C@@H]2[C@H]1c1cc(-c3ccccc3)ccc1N(C)[C@H]2CO,x,x,x,10.7*,x,x
CCC(=O)Nc1ccc2c(c1)C(=O)N(C)[C@H]1CC[C@@H](CC(=O)NCCN3CCCCC3)O[C@H]1CO2,x,x,x,-0.4,x,x
CCc1cccc(CC)c1NC(=O)COC(=O)/C(C#N)=C/c1ccc(OC)cc1,1.2,124.2*,0.8,0.5,11.1,-3.4
Cc1cc(-c2ccc(Cl)cc2Cl)c(C#N)c(=O)[nH]1,-0.5,1.1,-4.9,0.4,3.0,-6.6
O=C(C[C@H]1C[C@@H]2c3cc(NC(=O)Cc4ccncc4)ccc3O[C@@H]2[C@H](CO)O1)NCC1CC1,x,x,x,-0.3,x,x
CC(C)CC#Cc1cnc2c(c1)C(=O)N([C@@H](C)CO)C[C@H](C)[C@@H](CN(C)C(=O)c1cccnc1)O2,x,x,x,-0.1,x,x
COc1ccc(-n2c(C)cc(C(=O)CCl)c2C)cc1,-1.3,2.0,98.4,3.0,5.7,33.5*
Cc1nnc(N2C(=O)C(O)=C(C(=O)c3ccco3)C2c2ccc(C(C)(C)C)cc2)s1 (configuration not stated),-0.1,191.9*,-14.7,x,-8.0,-1.1
COc1cccc2c1C(=O)c1c(O)c3c(c(O)c1C2=O)CC(O)(C(=O)CO)CC3OC1CC(N(C)C)C(O)C(C)O1 (configuration not stated),x,-713.0,x,-22.4,x,x
O=c1[nH]nc(-c2ccc(F)cc2)cc1Cc1ccccc1,0.3,6.6,-1.7,10.1*,-3.6,1.3
COCc1[nH]nc2c1C(c1ccccc1Cl)C(C#N)=C(N)O2 (configuration not stated),-0.5,7.7,-8.2,x,-5.1,24.4
Cc1ccc2occ(/C=N/NC(=O)c3ccc(Cl)cc3)c(=O)c2c1,-1.0,-9.3,7.7,1.4,-9.8,-3.5
COc1ccc(NC(=O)N(C)C[C@@H]2OCCCC[C@@H](C)Oc3ccc(NC(=O)c4ccccc4)cc3C(=O)N([C@@H](C)CO)C[C@H]2C)cc1,x,x,x,-1.1,x,x
CCCNC(=O)C[C@H]1CC[C@@H]2[C@H](COc3ccc(NC(=O)c4ccc(Cl)cc4)cc3C(=O)N2C)O1,x,x,x,15.3*,x,x
Cc1ccc(C2C(C#N)=C(N)Oc3nc(-c4ccccc4)[nH]c32)o1 (configuration not stated),1.9,-3.1,2.3,x,-6.2,89.4*
CSc1ccc(C2C(C(=O)c3ccco3)=C(O)C(=O)N2c2nnc(SC)s2)cc1 (configuration not stated),1.4,186.8*,1.1,2.0,-2.8,1.1
Cc1cc(Nc2cccc(F)c2)n2nc(C)nc2n1,2.8,9.8,10.8,0.8,6.7,0.9
C[C@@H]1CC=C[C@H]2[C@H]1C(=O)N(Cc1ccccc1)[C@H]2c1ccc(F)c(Br)c1,x,x,x,x,x,32.4*
CCC(C)C(N)C(=O)NC(CCC(=O)OCc1ccccc1)C(N)=O (configuration not stated),-1.5,68.2*,-14.4,0.6,-5.5,-1.3
N#Cc1ccc(C(=O)N/N=C/c2cn(CC(=O)O)c3ccccc23)c(F)c1,4.6,-2.7,3.4,11.8*,-16.2,-0.3
CNC(=O)C[C@H]1CC[C@@H]2[C@@H](COc3ccc(NC(=O)c4cccc(OC)c4)cc3C(=O)N2C)O1,x,x,x,11.6*,x,x
SMILES,UGM FP inh,MazF activator,Mtb betalactam,TcdB inh,Rv3671c protease,RecA intein inh
COc1ccc(-c2cc(NC(=O)Cc3c[nH]c4ccccc34)ccc2Nc2cccnc2)cc1F,x,x,x,1.6,x,x
COC(=O)c1cc(=O)c2cccc(OC)c2[nH]1,-3.6,1.2,32.3,1.6,8.1,-11.2
C[C@H](CO)N1C[C@H](C)[C@@H](CN(C)Cc2ccccn2)Oc2ncc(C#C[C@@H](C)O)cc2C1=O,x,x,x,-0.4,x,x
C=CCOc1ccc(/C=N/NC(=O)CC(=O)NC2CCCCC2)cc1,-2.7,514.2*,3.6,0.0,7.1,0.0
Cn1cccc1CC(=O)N/N=C/C(Cl)=C/c1ccccc1,-0.8,-2.0,3.5,-0.7,-14.7,3.1
COc1ccc(-c2cn[nH]c2-c2ccc(O)cc2O)cc1,-0.7,-0.4,-2.2,15.1*,-1.4,1.2
COc1ccc(NC(=O)C2CC(=O)N(c3ccccc3F)C2)cc1S(=O)(=O)N1CCCCC1 (configuration not stated),x,6.2,x,13.0*,x,x
O=S(=O)(N/N=C1/CCCc2ccccc21)c1ccc(Br)cc1,3.4,-2.4,-6.0,x,0.8,7.5
CC(C)C#Cc1ccc2c(c1)O[C@@H](CN(C)C(=O)CC1CC1)[C@@H](C)CN([C@H](C)CO)S2(=O)=O,x,x,x,-0.6,x,x
O=C(c1c[nH]c(C(=O)C(Cl)(Cl)Cl)c1)c1ccccc1F,1.6,-0.9,6.2,1.5,0.8,59.9*
CO[C@@H]1CN(C)C(=O)c2ccc(NC(C)=O)cc2OC[C@H](C)N(CCc2ccccc2)C[C@H]1C,x,x,x,0.6,x,x
CCOC(=O)C1=C(C)NC2=C(C(=O)CCC2)C1c1coc2ccccc2c1=O (configuration not stated),1.4,3.3,4.1,1.7,10.7,1.2
COC(=O)c1c(NC(=O)/C=C/c2ccco2)sc2c1CCC2,-0.5,56.6*,4.0,0.4,2.8,1.4
CCN1CCN(CC(=O)n2c3c(c4ccccc42)CC(C)CC3)CC1 (configuration not stated),0.0,17.4,-5.2,x,2.8,-7.8
Clc1ccccc1/C=N/NC1=Nc2cccc3cccc1c23,-1.0,231.0*,-3.7,2.7,3.6,-0.3
CCC(=O)OCCNc1cc(Sc2nc3ccccc3[nH]2)c2nonc2c1[N+](=O)[O-],4.5,-4.5,99.6,x,-14.0,x
Cc1cc(C)nc(SCC(=O)c2ccc(O)c(O)c2)n1,1.5,8.8,-2.3,10.9*,-1.8,-3.5
COCCNC(=O)/C(C#N)=c1\s/c(=C\c2ccccc2OC(F)F)c(=O)n1Cc1ccccc1,-1.3,x,2.3,x,2.8,-0.9
C[C@@H]1CN([C@@H](C)CO)C(=O)c2cc(NC(=O)CCC(F)(F)F)ccc2O[C@@H](C)CCCCO[C@@H]1CN(C)C(=O)Nc1ccccc1,x,x,x,-2.0,x,x
CN(C)c1ccc(/C=C(/NC(=O)c2ccccc2)C(=O)N2CCCC2)cc1,-1.5,59.5*,-1.7,-4.4,-7.2,-14.9
COCCCn1c(=O)/c(=C\c2ccccc2OC(F)F)s/c1=C(/C#N)C(=O)N1CCOCC1,-1.4,-2.0,-2.2,2.0,4.9,2.5
O=C(NC(=S)NNS(=O)(=O)c1ccccc1)c1cccnc1,-0.7,-2.8,3.1,10.8*,-0.6,2.5

# Screening results from PubChem BioAssay.
